Sampled rows, rich in hits. Any-hit rate of the full collection: about 14%.
AID923 = qHTS Assay for Allosteric/Competitive Inhibitors of Caspase-1: Spectroscopic Profiling in AFC Spectral Region. compound fluorescence, AFC spectral region (405/520 nm). Potency, µM (titrated, usually from 57.5 µM), usual class: activators. 75,000 compounds, 1.1% hits. AID 923, 2007
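Baseline compound fluorescence (AFC region, 405 nm ex/520 nm em) taken from the intercept of kinetic reads with 50 nM caspase-1 and 5 uM Ac-WEHD-AFC; normalized to an on-plate AFC standard curve; compounds titrated up to 57 uM.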
HSD17B inhib = qHTS Assay for Inhibitors of HSD17B4, hydroxysteroid (17-beta) dehydrogenase 4; 3-hydroxyacyl-CoA dehydrogenase type-2 (Homo sapiens), Q99714; recombinant HSD17B10, NADH fluorescence kinetic; Potency, µM (top dose mostly 57.1 µM), most hits filed as inhibitors; 75,000 compounds, 7.6% hits; AID 893, 2007;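 further: the protocol describes HADH2 (HSD17B10) and not the HSD17B4 of the title; nearly all actives have a fitted effect of over 70% in size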
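Enzyme plus compound, 15 min room temperature; substrate mix added (NAD+ 1 mM, beta-hydroxybutyryl-CoA 90 uM final); plates read kinetically for NADH fluorescence. HADH2 was His-tagged, E. coli-derived, 20 nM.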
CRE-bla Fsk = Cell signaling CRE-BLA (Fsk stim) | CHO CRE-bla reporter (cAMP response element driving beta-lactamase), forskolin EC10, beta-lactamase ratio | Potency, µM (highest dose often 38.2 µM), most hits filed as activators | 71,000 compounds, 2.5% hits; active means well fitted activation curve with a large enough effect in the signal ratio, with a control signal flat, not every such curve was filed as active; inconclusive means small, poorly fitted or top-dose-only effect, or effect the other way, or a change in a side signal; the % refers to the signal ratio
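CRE-bla CHO cells stimulated with EC10 NKH 477 (water-soluble forskolin) and compound titrations, 3 h at 37C; beta-lactamase read with CCF4 after 2 h at room temperature. Activity from 460/530 nm emission ratio, AC50 values for positive or negative modulation.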
HADH2 inhib = qHTS Assay for Inhibitors of HADH2 (Hydroxyacyl-Coenzyme A Dehydrogenase, Type II). recombinant HADH2, NADH fluorescence, beta-hydroxybutyryl-CoA. Potency, µM (highest dose often 57.1 µM), actives largely listed as inhibitors. 73,000 compounds, 3.4% hits; further: nearly all actives have a fitted effect of over 60% in size
Target sequence (Q99714 whole entry, looked up, one chain of several): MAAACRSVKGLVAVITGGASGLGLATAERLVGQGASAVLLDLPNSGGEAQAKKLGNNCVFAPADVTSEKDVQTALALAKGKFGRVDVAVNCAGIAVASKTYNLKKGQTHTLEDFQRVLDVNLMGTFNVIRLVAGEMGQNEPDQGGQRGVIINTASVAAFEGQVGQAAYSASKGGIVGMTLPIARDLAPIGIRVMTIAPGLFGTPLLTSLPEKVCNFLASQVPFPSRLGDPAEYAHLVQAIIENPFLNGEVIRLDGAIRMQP
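NADH fluorescence (ex 360/em 450 nm) read every 30 s for 4 min; activity taken as last-minus-first time point difference. Enzyme 20 nM, NAD+ 1 mM, beta-hydroxybutyryl-CoA 90 uM, pH 9.0 Tris buffer.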
A350 autofl = qHTS Assay for Spectroscopic Profiling in A350 Spectral Region; Compound autofluorescence, 340/450 nm, Alexa 350 dye-equivalents; stronger effect = higher value; max dye-equivalent concentration, M; 59,000 compounds, 11% hits; AID 590, 2007; in the data active means max dye-equivalent concentration above about 10 nM; inconclusive means mostly about 1.1 nM to 9.6 nM
4MU fluor = qHTS Assay for Spectroscopic Profiling in 4-MU Spectral Region. 59,000 compounds, 11% hits. compound autofluorescence, 340/450 nm, 4-MU equivalents; stronger effect = higher value. max dye-equivalent concentration, M; in the data active means max dye-equivalent concentration above about 10 nM; inconclusive means mostly about 1.1 nM to 9.6 nM
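Compounds in 100 mM Tris, pH 8.0, incubated 15 min at room temperature, then fluorescence read at 340 nm excitation/450 nm emission. Signal converted to 4-MU dye-equivalent concentration using an on-plate six-point 4-MU standard curve.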
Hits are given with their value; 0 = inactive; ? = inconclusive; - = no result given; ! = a repeat was not active; [ ] = dose if it differs, or a comment. Unless noted, the call rests on the fitted dose curve; in most records, active means well fitted curve in the direction sought with a large enough effect; inconclusive means small, poorly fitted or top-dose-only effect, or another doubt; inactive means no such curve, though single readings can be large; an effect the other way counts as inactive or inconclusive.

SMILES | AID923 | HSD17B inhib | CRE-bla Fsk | HADH2 inhib | A350 autofl | 4MU fluor
CCOC(=O)c1sc2ccc(S(=O)(=O)N3CCOCC3)cc2c1N | 0 | 0 | ? | 0 | 3.88e-08M | 3.86e-08M
Cc1ccc2cc(CN(CCN3CCCC3)C(=O)Nc3ccc(F)cc3)c(=O)[nH]c2c1C | 0 | 0 | 0 | 0 | 0 | 0
Cc1cc(-c2nnco2)c(C)n1-c1ccccc1 | 0 | 0 | ? | 0 | 0 | 0
CCCSc1nc2c(cnn2-c2ccc(C)cc2)c(=O)[nH]1 | 0 | 0 | 10µM | 0 | - | -
COc1ccccc1OCCn1cc(C(=O)c2ccco2)c2ccccc21 | 0 | ? | ? | ? | ? | 1.8e-08M
Cn1c(=O)[nH]c(=O)c2c1nc(N1CCCC1)n2CCCSc1nc2ccccc2o1 | 0 | 0 | ? | 0 | 0 | 0
COCCn1nnnc1C(c1cc2cc(OC)ccc2[nH]c1=O)N1CCC(Cc2ccccc2)CC1 (stereo not drawn) | 0 | 3.2µM | 0 | 0 | 1.4e-07M | 9.7e-08M
CC(=O)C(C)Oc1cc(C)cc2oc(=O)c(C)c(C)c12 (stereo not drawn) | 0 | 10µM | 0 | 32µM | 1.9e-08M | 1.5e-08M
CCCC(C(=O)NCc1ccc(OC)cc1)N(Cc1ccco1)C(=O)c1snc(C(N)=O)c1N (stereo not drawn) | 0 | ? | ? | 0 | 8.1e-08M | 6.9e-08M
CCN(Cc1cc2cc(OC)ccc2[nH]c1=O)C(=O)c1ccncc1 | 0 | 25µM | ? | 0 | 2e-07M | 1.5e-07M
Cn1c(=O)c2[nH]c(CCCCc3nc4c([nH]3)c(=O)n(C)c(=S)n4C)nc2n(C)c1=S | 0[11.5 µM] | 0[11.4 µM] | 0[7.6 µM] | 0[11.4 µM] | 0 | 0
CNC1=C(Br)C(=O)c2ccncc2C1=O | 0 | 0 | ? | 0 | - | -
C(=C\c1ccccc1)/CSc1nnc(-c2cnccn2)n1Cc1ccco1 | 0 | 32µM | ? | ? | 0 | 0
Cc1cccc(C(=O)OCc2cc3ccccc3[nH]c2=O)c1 | 0 | 0 | ? | 0 | 0 | 0
O=C(O)c1ccccc1NCn1c(=S)sc2ccccc21 | 0[11.5 µM] | ? | 0[7.6 µM] | 0[11.4 µM] | 0 | 0
Cc1ccccc1NC(=O)c1c(O)c2cccc3c2n(c1=O)CCC3 | 0 | 0 | ? | ? | 8.65e-08M | 7.99e-08M
CC(C)C[C@@H](CC(=O)N[C@H](CC(=O)N[C@@H]1CCCC[C@H]1C(=O)N[C@H](CC(=O)N[C@@H](CCC(=O)O)CC(=O)O)CC(C)C)C(C)C)NC(=O)[C@@H]1CNCC[C@H]1N | - | - | ? | 0 | - | -
COc1ccc(C(=O)N(Cc2ccco2)Cc2cc3cc(C)ccc3[nH]c2=O)cc1OC | 0 | 0 | 0 | 0 | 4e-08M | 3.1e-08M
CCOC(=O)c1sc(=NC(=O)c2ccc(S(=O)(=O)N3CCOCC3)cc2)n(C)c1C | 0 | 0 | 0 | 0 | 7.27e-08M | 7.37e-08M
O=C(NCc1ccccn1)c1coc(=O)c(Br)c1 | - | - | - | - | 8.35e-07M | 7.67e-07M
CC(C)=C[C@H]1[C@@H](C(=O)Oc2ccccc2C(C)C)C1(C)C | 0[11.5 µM] | 0[11.4 µM] | ? | 0[11.4 µM] | 0 | 0
Cc1cc2c(cc(C(=O)OCC(=O)NCc3cccs3)n2C(C)C)o1 | 0 | 0 | 10µM | 0 | 0 | 0
CCN1CCN(CC(=O)Nc2c(C(=O)OC)[nH]c3cccc(Cl)c23)CC1 | 0 | 0 | ? | 0 | 0 | 0
CCN1C(=O)c2cccc3c(NC(=O)C4CCCCC4)ccc1c23 | 0 | 0 | ? | 0 | 0 | 0
O=C(COc1ccccc1)Nc1ccccc1C(=O)NCc1ccco1 | 0 | ? | 0 | 0 | 0 | 0
SMILES | AID923 | HSD17B inhib | CRE-bla Fsk | HADH2 inhib | A350 autofl | 4MU fluor
CC12CCC(C(=O)n3c1nc1ccccc13)C2(C)C (stereo not drawn) | 0 | 0 | ? | 0 | 0 | 0
CCC(C(=O)NCc1ccc(F)cc1)N(Cc1ccco1)C(=O)c1snc(C(N)=O)c1N (stereo not drawn) | 0 | 25µM | 0 | 0 | 7.7e-08M | 9e-08M
CCC(c1nnnn1Cc1ccco1)N(CCN1CCOCC1)Cc1cc2cc(C)ccc2[nH]c1=O (stereo not drawn) | 0 | 0 | ? | 0 | ? | ?
COC(=O)c1ccc(OCC2c3cc(OC)c(OC)cc3CCN2C(=O)C2CC2)cc1 (stereo not drawn) | 0 | 0 | 5µM | 0 | 0 | 0
Cc1ccc(Cl)cc1N1CCN(S(=O)(=O)c2ccc3c(c2)OCCO3)CC1 | 0 | 0 | 0 | 0 | 0 | 0
O=C(c1csnn1)N1CCC[C@@]2(CCN(C(c3ccccc3)c3ccccc3)C2)C1 | 0 | 0 | 0 | 0 | 0 | 0
CC(=O)N1CCc2cc(S(=O)(=O)NCCC(=O)N3CCN(Cc4ccccc4)CC3)ccc21 | 0 | 0 | ? | 0 | 3.4e-08M | 3.8e-08M
COc1cccc2sc(Nc3nc(-c4ccccn4)cs3)nc12 | 0 | 0 | 0 | 0 | ? | ?
CC(C)CO/N=C1/C[C@@H](O)[C@@H](O)[C@@H]2[C@@H]3C(=O)N(Cc4ccccc4)C(=O)[C@H]3CC[C@@H]12 | 0[11.5 µM] | 0[11.4 µM] | - | 0[11.4 µM] | - | -
